Screening data (PubChem)
Shiga toxin inh – Shiga toxin inhibition; AID 2315; 290,000 compounds, 9.2% hits; inhibition, % at 38.7 µM; Vero cells, Shiga toxin protein synthesis inhibition reporter; in the data active = inhibition mostly above about 28%, no sharp cut-off; inactive = mostly below about 43%; also: 0% is about no effect
HCMV inh – inhibitors of human cytomegalovirus; HFF cells, HCMV-luciferase reporter, 72 h; stronger effect = lower value; activity change, negative = inhibition, % at 57.5 µM; 410,000 compounds, 4.5% hits; in the data active = activity change below about -60%; inconclusive = no clear call, values can overlap the other calls; inactive = above about -39%; also: % is scaled to controls: 0 for no effect and ±100 for the full control effect
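Inhibition of viral replication was scored as loss of reporter luminescence in HFFs infected with HCMV-luciferase (MOI 1 PFU/cell) for 72 h; compounds tested at 2 doses, normalized to buffer and Salinomycin controls.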
HCV inh – blocks hepatitis C virus; Huh7.5.1 HCVcc-Cre infection, luciferase reporter, 44 h; Potency, µM (top dose mostly 41.8 µM), for the others: at the highest dose activity change, negative = inhibition, most hits filed as inhibitors; 340,000 compounds, 3.4% hits; also: potency is read from the fitted curve at half-maximal effect; % is scaled to controls: 0 for no effect and ±100 for the full control effect
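Cells seeded at 1,000/well and cultured 4 h, then compounds added followed by HCVcc-Cre virus (~0.5 moi). After 44 h further culture, luciferase substrate was added, plates held 15 min at room temperature, and luminescence read for 15 sec.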
Pf growth 48h – inhibits P. falciparum growth in the first generation, 48 h; P. falciparum luciferase growth in erythrocytes, 48 h; Potency, µM (top dose mostly 28.7 µM), inactives show top-dose activity change, negative = inhibition, hits mostly inhibitors; 310,000 compounds, 5.9% hits; also: potency is read from the fitted curve at half-maximal effect; % is scaled to controls: 0 for no effect and ±100 for the full control effect
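First compound was added to culture medium, then infected red cells at 0.1% parasitemia and 2% hematocrit (final). After incubation at 37 C under 5% CO2, luciferase detection reagent was dispensed and light output recorded.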
Pf growth 96h – P. falciparum growth inhibition at 96 hours | P. falciparum luciferase reporter growth, 96 h | Potency, µM (top dose mostly 28.7 µM), without a hit: top-dose activity change, negative = inhibition, most hits filed as inhibitors | 320,000 compounds, 6.9% hits | AID 504834; also: potency is read from the fitted curve at half-maximal effect; % is scaled to controls: 0 for no effect and ±100 for the full control effect
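Erythrocytes infected with luciferase-expressing P. falciparum were dispensed at 2% hematocrit and 0.05% parasitemia (final), then incubated with compounds 96 hours at 37 C in 5% CO2. Luminescence after detection reagent addition reported growth.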
Cycloheximide cs – counter-screen for Shiga toxin inhibitors: cycloheximide protein synthesis inhibition. max response, %. cell reporter, cycloheximide protein synthesis inhibition counterscreen. 300,000 compounds, 12% hits; in the data active = max response mostly above about 13%, no sharp cut-off; inactive = mostly below about 14%; also: read at 38.3 µM for the half of the compounds with a filed dose; 0% is about no effect
An asterisk follows results filed as active; i = inactive; ? = inconclusive; / = no result given; [ ] = another dose, or the depositor's remark. Most compounds without a hit are left out; they make up all but 21% or so of the library. Unless noted, calls follow the shape of the dose curve; as a rule, active = well fitted inhibition curve with a large enough effect; inconclusive = small, poorly fitted or top-dose-only effect, or another doubt; inactive = no such curve, though single readings can be large or run the other way.

SMILES	Shiga toxin inh	HCMV inh	HCV inh	Pf growth 48h	Pf growth 96h	Cycloheximide cs
O=C(Nc1ccc(N2CCN(C(=O)c3ccccc3)CC2)cc1)c1ccc([N+](=O)[O-])o1	-35	-101*	?	?	-2%	-11
O=C(O)c1ccc(C(=O)Nc2cccc3cccnc23)cc1	29	/	/	/	/	10
CCC(=O)Nc1ccc(-c2nc3ncccc3o2)cc1C	/	82	/	/	/	/
COCCCN1C(=O)c2[nH]nc(-c3ccccc3O)c2C1c1ccc(OC)cc1 (stereo not drawn)	/	35	/	/	/	/
COc1ccccc1OCc1ccc(C(=O)NN)o1	42*	13	0%	0%	0%	19*
Cc1ccc(CN2C(=O)c3ccccc3C2c2nnnn2-c2ccc3c(c2)OCCO3)cc1 (stereo not drawn)	/	-19	/	/	/	/
O=C1CCCC2=C1C(c1ccccc1)CC(=O)N2c1ccccc1 (stereo not drawn)	7	-1	13%	-13%	13µM*	-4
Cc1ccc(C(=O)NCCSC2CCCCC2)cc1S(=O)(=O)Nc1ccccc1	3	-75*	?	10%	?	1
Cc1ccc(C(=O)N(CCc2ccccc2)Cc2ccccc2)cc1S(=O)(=O)N1CCCCC1	/	-8	?	13µM*	8.3µM*	/
COc1cccc(CNC(=O)Cc2c(C)c3c(cc(C)c4c(C)coc43)oc2=O)c1	/	-20	/	/	/	/
COc1ccc(Cn2c(=O)n(-c3ccc(OC)cc3)c(=O)c3c2c2cc(OC)ccc2n3C)cc1	/	123	/	/	/	/
CN(C)S(=O)(=O)c1cccc(NC(=O)CCCc2nc3ccccc3c(=O)[nH]2)c1	/	-26	-4%	1%	5%	/
CCN(CC(=O)Nc1c(F)cccc1F)C(=O)c1ccc(OCC(=O)N2CCOCC2)c(OC)c1	/	-3	22%	/	/	/
N#Cc1ccccc1CN1C(=O)c2ccccc2Sc2ccc(C(=O)OCc3ccco3)cc21	/	-10	/	/	/	/
Cn1c(N)c(C(=O)c2cc(-c3ccncc3)nc3ccccc23)c(=O)n(C)c1=O	-8	64	-14%	-27%	?	4
CCNC(=S)Nc1ccc(N2CCCCC2)cc1	34	42	-24%	85%	-18%	25*
O=C(c1ccc(N2CCCC2)c([N+](=O)[O-])c1)N1CCN(S(=O)(=O)c2ccccc2)CC1	/	2	14µM*	10µM*	?	/
CCN1CCN(C(=O)CCc2nnc(CCc3ccc(OC)cc3)o2)[C@@H](C)C1=O	30	28	/	3%	29%	23*
CCc1nnc(NC(=O)NC(C)(C)C)s1	95	-29	13%	/	34%	24*
NNC(=O)c1[nH]c(-c2ccccc2)cc1-c1ccccc1	-11	-28	9%	?	?	-2
COc1ccccc1-c1noc(-c2ccccc2C(=O)NCC2CCCO2)n1 (stereo not drawn)	-1	-9	-13%	24%	44%	16*
Cc1nc(Cl)sc1C(=O)Nc1ccc2ccccc2c1	192*	-14	?	187%	248%	66*
CCOc1ccccc1NC(=O)Nn1cnnc1	-6	5	-16%	12%	7%	-1
O=C(O)C1CCCN(S(=O)(=O)Cc2ccccc2)C1 (stereo not drawn)	5	-5	14%	38%	2.3µM*	-1
CCOc1ccc2nc(SCc3ccc(C(=O)OC)o3)[nH]c2c1	44*	32	-14%	40%	29%	28*
SMILES	Shiga toxin inh	HCMV inh	HCV inh	Pf growth 48h	Pf growth 96h	Cycloheximide cs
CC1CCCN(CC(O)COc2ccc(Cl)cc2)C1 (stereo not drawn)	9	-17	-24%	32%	-20%	-4
CCC(=O)Oc1ccc(-c2cnc3ccccc3n2)cc1	60	114	8%	28%	317%	32*
O=C(NCc1ccc(F)cc1)c1noc2c1CCCC2	50	36	4%	22%	50%	20*
C=Cc1ccc(Cn2c(C(=O)O)c(CNC3CCCCC3)c3ccc(OC)cc32)cc1	/	7	/	/	/	/
COc1ccc(C(=O)NCc2ccccc2)cc1Br	-8	-4	-7%	11%	?	-1
COc1cc(C2CC(=O)Nc3n[nH]c(-c4ccccc4)c32)cc(OC)c1OC (stereo not drawn)	-6	/	4%	?	?	-3
O=C(Nc1sc2c(c1C(=O)O)CCCCC2)c1cccnc1	-1	/	-7%	17%	8%	8
O=C(COc1ccc(F)cc1)Nc1ccccc1C(=O)OCc1cc(=O)n2ccsc2n1	/	67	/	/	/	/
Cc1c(C(=O)OC2CCC(C)CC2)[nH]c2c1C(=O)CCC2 (stereo not drawn)	76*	64	-3%	-18%	2%	43*
COc1ccccc1CC(=O)Nc1ccon1	-2	25	7%	2%	126%	-5
CCCCn1c(C23CC4CC(CC(C4)C2)C3)n[nH]c1=S	-15	12	-8%	?	-17%	0
COc1ccc(C(=O)NC(=S)Nc2nc(C)cc(C)n2)cc1Br	3	10	?	22%	?	21*
O=C(Nc1ccc(Cl)cn1)C1CCN(c2ncnc3c2nc2n3CCCCC2)CC1	9	-86*	10µM*	10%	?	3
Cc1ccc(N(Cc2ccccc2)C(=O)c2cc(S(=O)(=O)N3CCOCC3)ccc2N2CCCC2)cc1	/	-61*	?	2.6µM*	?	/
O=C(Nc1cccc(F)c1)c1ccc(-c2ccccc2C(F)(F)F)o1	50*	39	2%[8.37 µM]	?	15µM*	31*
Cn1cc(-c2cc3n(n2)CCC(=O)N3CC(=O)NCc2ccc(Cl)cc2)c2ccccc21	/	-2	/	/	/	/
Cc1cc(C)c2[nH]c(=O)c(CN(Cc3ccc4c(c3)OCO4)Cc3nnnn3C3CCCC3)cc2c1	4	-24	?	12µM*	0%	-3
O=C(/C=C/NNC(=O)c1ccc(Br)cc1)c1ccccc1	84*	14	?	/	?	32*
Cc1ccc2nc(N(CCCN(C)C)C(=O)CCc3ccccc3)sc2c1	-13	-38	?	?	?	-4
O=[N+]([O-])c1ccc2[nH]nc(-c3ccccc3)c2c1	-2	?	?	36%	?	7
COc1cccc(-n2c(=O)c3c4c(sc3n(Cc3ccccc3C#N)c2=O)CCCC4)c1	/	2	/	/	/	/
COc1ccc(NC(=O)C(c2ccccc2)N(C)C(=O)c2ccc(=O)[nH]c2)cc1 (stereo not drawn)	-3	24	8%	-1%	1µM*	-3
CN(C)C(=O)c1ccc(NC(=O)COC(=O)C2(c3ccccc3)CCCC2)cc1	/	-35	?	/	/	/
Cc1ccc(NC(=S)NCCN2CCOCC2)cc1F	43	-10	2%	-8%	0%	7
O=C(Nc1nc2c(s1)CN(Cc1ccccc1)CC2)c1cccc(S(=O)(=O)N2CCc3ccccc32)c1	-11	-31	?	?	8.3µM*	3
